Source: the supplement of paper PMC8728848
The full list was thinned out, with the strongest signals kept by preference.

The substances below were run on Gal(b1-3)Gal(b1-4)GlcNAc (assay: glycan array binding signal (z-score within array); higher = stronger binding). Conditions: glycan notation: IUPAC condensed, linker removed.
Summary of the method: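 Arrays were curated from the Consortium for Functional Glycomics database, 3228 in total, and kept only where the protein sequence was available. Binding is expressed as a within-array Z-score. This score was averaged across arrays of the same protein sequence at different concentrations or buffers and across linkers, and negative values can be read as non-binding.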

Substance | glycan array binding signal (z-score)
SpGH101 (Streptococcus pneumoniae), Q8DR60 | -0.193
SiiE (Salmonella typhimurium), A0A0H3NVH0 | -1.51
Actinohivin (Actinomycete K97) | -0.14
Wza (Escherichia coli), P0A930 | 3.02
